Inhibition data for 40 compounds are collected here from PubChem BioAssay.

Values without a mark were called inactive. How the calls were made is not given here.

By inhibition is commonly meant the change of the read-out against control, counted positive when it falls.

This experiment deals with Pantothenate synthetase (Mycobacterium tuberculosis (strain ATCC 25618 / H37Rv)) (UniProt P9WIL5). The experiment in a line: Recombinant Mtb pantothenate synthetase (PanC) inhibitors, coupled enzyme, confirmatory (AID 375).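 Further: 0% = full reaction with vehicle and 100% = no enzyme background.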 As to conditions: coupled enzyme assay; at 10 µM, active compounds read high.
Chain of Pantothenate synthetase (Mycobacterium tuberculosis (strain ATCC 25618 / H37Rv)) (P9WIL5 whole entry, looked up): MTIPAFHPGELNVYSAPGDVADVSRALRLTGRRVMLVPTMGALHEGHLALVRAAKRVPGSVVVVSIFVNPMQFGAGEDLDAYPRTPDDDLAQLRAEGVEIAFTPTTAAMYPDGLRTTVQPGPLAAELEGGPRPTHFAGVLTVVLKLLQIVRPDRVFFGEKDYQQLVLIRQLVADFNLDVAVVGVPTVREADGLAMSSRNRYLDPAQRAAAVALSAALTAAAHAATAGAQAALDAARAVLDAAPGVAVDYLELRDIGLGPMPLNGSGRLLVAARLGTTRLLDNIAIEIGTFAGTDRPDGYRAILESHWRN
For the compound `COC(=O)C1CCN(C(=O)CN2C(=O)NC(CCc3ccccc3)C2=O)CC1` (stereo not given), the inhibition is 0%.
The figure for `COC(=O)c1c(NC(=O)C2CC=CCC2C(=O)O)sc(C(N)=O)c1C` (stereo not given) is 1%; for `CCOC(=O)c1[nH]c(C)c(C(=O)Nc2ccccc2F)c1C` it is 3%; for `COc1cc(C2CC(=O)NC3=C2C(=O)CC(C)(C)C3)ccc1O` (stereo not given) it is 0%.
The same measure for `Cc1sc2ncnc(OCC(=O)N3CCN(S(=O)(=O)c4ccc(Cl)cc4)CC3)c2c1C`: 0%; for `CCOc1ccc(C2C=C(c3ccc(F)cc3)Nc3ncnn32)cc1` (stereo not given): 9%.
Take `CC(NC(=O)c1ccccc1NC(=O)c1ccco1)C(=O)O` (stereo not given): the inhibition is 0%.
For `COc1cc(NC(=O)c2ccc(COCC(F)(F)F)o2)cc(OC)c1OC`, the inhibition is 7%.
The same measure for `CC(=O)NC(C)C(=O)OCC(=O)Nc1ccc(Br)cc1` (stereo not given): 0%; for `CN(C)c1ccc(CNC2CC(C)(C)NC(C)(C)C2)cc1`: 0%.
As to `O=C(c1cccs1)N(Cc1ccco1)Cc1cc2ccccc2[nH]c1=O`, the inhibition is 0%.
The figure for `Cn1c(=O)c2c(nc(SCC(=O)NCc3ccc4c(c3)OCO4)n2Cc2ccccc2)n(C)c1=O` is 0%.
Turning to `CC(=O)Nc1ccc(OC(=O)c2cccs2)cc1`, the inhibition was 0%.
The figure for `O=C1c2ccccc2C(Nc2ccc3c(c2)OCCO3)N1Cc1ccc2c(c1)OCO2` (stereo not given) is 1%; for `COCCNC(=O)C(c1ccc(C)o1)N(Cc1ccc(F)cc1)C(=O)Cn1nnc2ccccc21` (stereo not given) it is 8%.
`O=C1CC(N2CCOCC2)C(=O)N1c1ccccc1Cl` (stereo not given): the inhibition was 1%.
As for `CCOC(=O)NC(=O)CSc1nnc(C)s1`, the inhibition is 4%.
The figure for `COc1cccc(CNC(=O)CCn2c(=O)oc3ccccc32)c1` is 0%; for `O=C(NCc1ccc(F)cc1)C1CCN(C(=O)NCc2ccccc2)CC1` it is 0%.
In the case of `COC(=O)C1=C(C)NC(C)=C(C(=O)OC)C1C1CC=CCC1` (stereo not given), the inhibition was 3%.
Regarding `COc1ccc(NC(=O)c2cnc3n(c2=O)CCS3)cc1OC`, the inhibition was 0%.
In the case of `Cc1cc(NC(=O)CS(=O)(=O)c2cn(Cc3cccc(F)c3)c3ccccc23)no1`, the inhibition is 4%.
Take `COc1ccc(Br)cc1S(=O)(=O)N1CC(C)OC(C)C1` (stereo not given): the inhibition is 7%.
Turning to `COc1ccccc1S(=O)(=O)Cc1ccc(C(=O)N2CCN(c3ccc(C)cc3)C(C)C2)o1` (stereo not given), the inhibition was 13%.
As for `CCOC(=O)C1=C(C)OC(N)=C(C#N)C1c1ccoc1` (stereo not given), the inhibition was 0%.
Take `NC(=O)NC(=O)CSc1cccc(C(F)(F)F)c1`: the inhibition is 0%.
The figure for `CNCCCC1c2ccccc2C=Cc2ccccc21` is 0%; for `CS(=O)(=O)N1CCN(C(=O)c2ccc(-c3ccccc3)cc2)CC1` it is 9%.
As to `COC(=O)NCC(c1cccnc1)N1CCOCC1` (stereo not given), the inhibition is 0%.
Consider `S=c1[nH]nc(COc2ccccc2)n1C1CCCCC1`, for which the inhibition was 0%.
The same measure for `COc1oc(-c2ccccc2)nc1C(F)(F)F`: 0%; for `CCOC(=O)C1CCN(Cc2ccc(C(=O)OC)cc2)CC1`: 1%.
The figure for `O=C(NCc1ccc2c(c1)OCO2)C1CCC(CNS(=O)(=O)c2ccccc2)CC1` (stereo not given) is 0%; for `O=C(Cn1cnc2c(oc3ccccc32)c1=O)N1CCN(c2ccccc2)CC1` it is 1%.
The figure for `CC(=O)NC(CCS(C)(=O)=O)C(=O)Nc1cc(C)on1` (stereo not given) is 0%.
Consider `CCOc1ccccc1NC(=O)C1CCCN(S(=O)(=O)c2cccc3cccnc23)C1` (stereo not given), for which the inhibition is 6%.
As to `COc1cc(C(=O)N2CCC(NC(=O)C(Cc3ccc(C)cc3)NC(C)=O)CC2)cc(OC)c1OC` (stereo not given), the inhibition is 3%.
The figure for `COc1ccc(C(=O)CN2C(=O)NC3(CCCc4ccccc43)C2=O)cc1OC` (stereo not given) is 0%; for `Cc1cc(C)nc(SCc2csc(N)n2)n1` it is 1%; for `O=C(NCCSCc1ccco1)Nc1cccc(Cl)c1` it is 3%.
